Compounds with a hit are over-represented: about 19% of the library has one in this group of screens.
TDP1 cell CPT – qHTS for Inhibitors of human tyrosyl-DNA phosphodiesterase 1 (TDP1): qHTS in cells in presence of CPT | hit rate 12% among 420,000 | chicken DT40 Tdp1-/-;hTDP1 cells + 20 nM CPT, ATP luminescence, 48 h | Potency, µM (top dose mostly 46.2 µM), for the others: top-dose activity change, negative = growth inhibition, hits mostly inhibitors | AID 686979, 2013; further: potency means the concentration at half of the fitted maximal effect; nearly all actives have a fitted effect of over 55% in size
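Cell growth measured by CellTiter-Glo luminescence after a minimum 48 h, 37 C compound exposure with 20 nM CPT in Tdp1-knockout DT40 cells stably expressing hTDP1, seeded 400/well; qHTS titration format.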
HT1080 IDH1KD tx – qHTS for induction of synthetic lethality in tumor cells producing 2HG: qHTS for the HT-1080-IDH1KD cell line | hit rate 2% among 360,000 | AID 686971, 2013 | Potency, µM (doses to about 46.1 µM), inactives show at the highest dose activity, negative = toxicity, most hits filed as cytotoxic | HT-1080 IDH1 knockdown viability, ATP luminescence, 48 h;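 further: potency means the concentration at half of the fitted maximal effect; 0% = DMSO wells and -100% = cell-free medium wells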
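Viability of IDH1-knockdown HT-1080 fibrosarcoma cells was assessed by CellTiter-Glo after 48 h at 37 °C with titrated compound; concentration-effect curves were classified by fit quality and response size.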
IL-1B inflam inh – qHTS for Inhibitors of Inflammasome Signaling: IL-1-beta AlphaLISA Primary Screen. THP-1 LPS/ATP IL-1B secretion, AlphaLISA, 16 h; stronger effect = lower value. activity change, % at 57.5 µM. hit rate 4.7% among 360,000. AID 743279, 2014; in the data active means activity change below about -50%; inconclusive means mostly about -30% to -49%
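THP-1 cells pretreated 1 hr with compounds (up to 57.5 uM final), then stimulated with LPS (250 ng/mL final) plus ATP (1.25 mM final); secreted IL-1B measured by AlphaLISA after 16 hr, decreased signal indicating inhibition.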
TDP1 cell noCPT – qHTS for Inhibitors of human tyrosyl-DNA phosphodiesterase 1 (TDP1): qHTS in cells in absence of CPT | Potency, µM (titrated, usually from 46.2 µM), for the others: at the highest dose activity change, negative = growth inhibition, hits mostly inhibitors | hit rate 15% among 420,000 | DT40 Tdp1-/- hTDP1 cells, no CPT, ATP luminescence, 48 h; further: potency means the concentration at half of the fitted maximal effect; nearly all actives have a fitted effect of over 55% in size
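Chicken DT40 Tdp1-/- cells stably complemented with human TDP1 were seeded at 400 cells/well with DMSO in place of 20 nM camptothecin. After compound pinning, cells grew at least 48 hr at 37 °C; viability read by CellTiter-Glo luminescence.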
HT1080NT lethal – qHTS for induction of synthetic lethality in tumor cells producing 2HG: qHTS for the HT-1080-NT fibrosarcoma cell line; AID 686970, 2013; Potency, µM (titrated, usually from 46.1 µM), for inactives: top-dose activity, negative = less viability, most hits filed as cytotoxic; hit rate 1.6% among 360,000; HT-1080-NT fibrosarcoma viability, CellTiter-Glo ATP luminescence, 48 h;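 further: NT is the 2HG producing partner of a matched IDH1 knockdown line; potency means the concentration at half of the fitted maximal effect; 0% = DMSO-treated cells and -100% = media-only wells without cells; nearly all actives have a fitted effect of over 55% in size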
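Fibrosarcoma NT cells, 750 per well in 5% FBS RPMI, were exposed to compound for 48 hours. Viability: CellTiter-Glo luminescence.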
* hit, by the source's call; ? = inconclusive; . = no result shown; [ ] = dose if it differs, or a comment. Unless noted, the call rests on the fitted dose curve; in most records, active means well fitted curve in the direction sought with a large enough effect; inconclusive means small, poorly fitted or top-dose-only effect, or another doubt; inactive means no such curve, though single readings can be large; an effect the other way counts as inactive or inconclusive. Unless noted, on the % scale 0 is the no-effect control and ±100 the full control effect.

SMILES	TDP1 cell CPT	HT1080 IDH1KD tx	IL-1B inflam inh	TDP1 cell noCPT	HT1080NT lethal
CNc1ccccc1C(=O)OCC(=O)c1ccccc1	-20.0%	6.0%	2.4	-3.4%	18.9%
COCc1c(C(=O)N2CCN(CCOc3ccccc3)CC2)oc2ccccc12	?	8.5%	-5.4	?	-1.4%[9.24 µM]
CCOC(=O)c1cc(-c2ccc(OC)c(S(=O)(=O)NC3CCCCC3)c2)on1	-2.0%	.	.	-18.2%	.
Cc1cc(C)c2c(CN(Cc3ccccc3)Cc3ccccc3)cc(=O)oc2c1	23.1µM*	-19.5%	18.5	16.4µM*	-16.6%
O=C(CN(Cc1ccco1)C(=O)c1ccc(N2CCCC2=O)cc1)Nc1ccccc1C(F)(F)F	-8.7%	3.0%	-5.3	?	17.9%
Cc1c(C(=O)NCc2ccc(C(F)(F)F)cc2)sc(=O)n1Cc1ccc(S(=O)(=O)N(C)C)cc1	23.1µM*	-13.5%	0.0	23.1µM*	-10.9%
Cc1cc(C)c(C(=O)C(C)OC(=O)Cc2n[nH]c(=O)c3ccccc23)cc1C (centres undefined)	-17.2%	-16.0%	0.0	?	-15.1%
COc1ccc(CCNC(=O)c2ccccc2N(C)S(=O)(=O)c2ccccc2)cc1	-11.2%	-4.3%	0.0	-20.1%	2.3%
Cc1ccccc1OCC(=O)N(Cc1nnc(-c2ccc(Cl)cc2)o1)C(C)C	?	-15.6%	-14.2	14.6µM*	-5.9%
CNC(=S)N(C)/N=C1/C(=O)N(Cc2c(Cl)cccc2Cl)c2ccccc21	14.6µM*	-12.8%	0.0	18.4µM*	-10.6%
Clc1ccc(OCCOCCN2CCc3ccccc3C2)c(Cl)c1	?	23.1µM*	-82.5*	23.1µM*	23.1µM*
O=C1C=C(OCCF)CC(c2ccccc2C(F)(F)F)O1 (centres undefined)	6.0%	9.5%	6.2	23.1%	7.0%
COc1ccc(OC)c(C2=NOC(C(=O)NCCN3CCOCC3)C2)c1 (centres undefined)	2.8%	-0.7%	-0.1	-3.7%	-0.3%[9.24 µM]
Nc1c2c(nc3ccccc13)N(c1ccccc1)CC2	14.6µM*	-14.5%	-8.9	?	-13.1%
CN(CC(=O)Nc1c(Cl)cccc1Cl)CC(=O)N1CCc2ccccc21	?	2.5%	8.2	?	4.4%
Nn1cnnc1N/N=C/c1cc(Br)cc(Br)c1O	?	?	-66.7*	?	-21.2%
Cc1csc(=O)n1CC(=O)OCC(=O)Nc1cc(S(=O)(=O)N2CCOCC2)ccc1Cl	-14.5%	4.9%	-5.1	-17.1%	5.0%
CCOP(=O)(OCC)c1nc(/C=C/c2ccccc2)oc1NCc1ccccc1	?	-20.0%	-74.9*	?	-22.5%
COc1cccc(/C=N/n2c(N)c(S(=O)(=O)c3cccs3)c3nc4ccccc4nc32)c1	-24.0%	21.5%	5.2	?	28.3%
CC(Nc1nc(-c2ccc3c(c2)NC(=O)CO3)cs1)c1ccccc1 (centres undefined)	18.4µM*	?	?	25.9µM*	?
COc1ccc(OC)c(-c2csc(NC(=O)c3ccc4c(c3)OCO4)n2)c1	?	15.0%	-3.4	14.6µM*	26.1%
CN1C(=CC=C2C=C(I)C(=O)C(I)=C2)C(C)(C)c2ccccc21	18.4µM*	?	10.0	16.4µM*	-16.5%
COc1ccc(N(C(=O)c2snc(C(N)=O)c2N)C(C(=O)NCc2ccccc2)c2ccc(O)cc2)cc1OC (centres undefined)	-1.7%	-3.4%	28.1	?	-2.8%
COc1ccc(/C=C\c2onc(C)c2S(=O)(=O)N2CCC(C(=O)Nc3cccc(Cl)c3)CC2)cc1	6.51µM*	.	.	9.2µM*	.
NC(=O)CC(NC(=O)c1cccc(Br)c1)c1ccc(N2CCC(Br)CC2)c([N+](=O)[O-])c1 (centres undefined)	20.6µM*	1.4%	1.0	?	3.5%
SMILES	TDP1 cell CPT	HT1080 IDH1KD tx	IL-1B inflam inh	TDP1 cell noCPT	HT1080NT lethal
CC1CCN(C(c2nnnn2CCc2ccccc2)C(C)C)CC1 (centres undefined)	?	-4.3%	-5.9	18.4µM*	2.1%
COc1ccc(CC(=O)Nc2cccc(-c3nnc(-c4ccccc4)o3)c2)cc1OC	5.8µM*	-20.6%	-72.3*	2.31µM*	?
Cc1ccc(C)c(NC(=O)CSc2nncn2C)c1	-2.1%	-0.7%	36.6	-5.1%	-5.9%
CCCOc1ccc(-c2nc3ccccc3c(=O)o2)cc1	-0.1%	.	.	4.1%	.
COc1cc2c(cc1OC)C(c1ccc(F)cc1)N(c1cccc(C#N)c1)C(=O)C2 (centres undefined)	14.6µM*	.	.	?	.
Cc1ccc(C2C3=C(CC(C)(C)CC3=O)OC3=C2C(=O)CC(C)(C)C3)cc1	-6.2%	22.1%	-14.7	-11.6%	21.1%
COc1cc(C(=O)NCc2ccc(C)cc2)ccc1OCc1c(C)noc1C	-28.3%	-3.2%	-11.4	?	2.5%
CCN(CC(=O)Nc1ccccc1OC)C(=O)c1cc(-c2ccccc2)nn1-c1ccccc1	20.6µM*	?	-10.4	?	?
COc1ccccc1-c1nccc(NCc2cccs2)n1	20.6µM*	.	.	?	.
CCOc1cc(C(=O)OCC(=O)NCc2ccco2)cc(OCC)c1OCC	-28.3%	6.9%	-15.7	?	6.2%
Cc1ccsc1CN(C)C(=O)C(NC(=O)c1cccc(S(=O)(=O)N2CCOCC2)c1)C(C)C (centres undefined)	11.6µM*	-8.2%	-0.3	?	-2.0%
C=C(C)c1cccc(C(C)(C)NC(=O)N2CCN(C/C=C/c3ccccc3)CC2)c1	23.1µM*	-15.9%	?	23.1µM*	-22.6%
CCCCc1ccc(S(=O)(=O)NC(=O)C2(C)CCN2C(=O)CC2CC2)cc1 (centres undefined)	-1.3%	1.9%	12.9	-1.0%	2.9%
Cc1cccc(-n2cnc3cc(C(=O)NC4CCCCCC4)ccc32)c1	3.26µM*	.	.	4.61µM*	.
COC(C[C@@H](O)CC(=O)[C@H](C)OCc1ccccc1)OC	7.9%	4.8%	17.0	-4.6%	1.3%
CC(C)c1ccc(C(=O)Nc2cc(-c3ccccc3F)nn2-c2ccccc2)cc1	20.6µM*	.	.	10.3µM*	.
Cc1cc(C(=O)CSc2nc3ccccc3o2)c(C)n1C1CC1	20.6µM*	1.3%	?	14.6µM*	9.3%
O=C(c1cccc(F)c1)N1CCCN(C(=O)c2cccc(F)c2)CC1	4.2%	8.8%	-4.6	-4.4%	14.2%
COc1ccc(S(=O)(=O)Cc2ccc(C(=O)NC3CCC(C)CC3)o2)cc1 (centres undefined)	-7.6%	3.8%	-4.9	?	5.6%
O=C(C[C@H]1C[C@@H]2c3cc(NS(=O)(=O)c4ccccc4)ccc3O[C@@H]2[C@H](CO)O1)NC1CCCC1	-28.4%	10.4%	7.0	-26.4%	0.2%
COc1ccc(C(=O)NC(C)c2nnc(SCC(=O)Nc3nc4ccccc4s3)n2C)cc1 (centres undefined)	?	-2.8%	11.7	?	-1.8%
CCCCCCCCCCCCCCCC(O)C[N+](C)(C)CCO (centres undefined)	5.17µM*	-2.0%	-75.9*	3.26µM*	7.2%

Screens: PubChem, National Center for Advancing Translational Sciences (NCATS)
